About 2,100 (0.62%) of roughly 340,000 compounds were called active.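 The calls were made as follows: active = first-screen hits whose inhibition reached a set limit at any dose in the follow-up dose series; inconclusive = inhibition above the set first-screen limit but never retested; inactive = the rest.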 Only a sample is shown. Measured potencies and affinities stand elsewhere.
molecular target: Rac GTPase-activating protein 1 (Homo sapiens) (UniProt Q9H0H5); experiment: blockers of MgcRacGAP-driven Rac1 GTP hydrolysis – biochemical, ADP Hunter fluorescence, primary and confirmatory, confirmation (AID 624330); conditions: MgcRacGAP-stimulated Rac1 GTP hydrolysis, at 30 µM, stronger effect = higher value, GST-tagged Rac1 F28L mutant substrate;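 also: fluorescence reports GDP produced by GAP-driven GTP hydrolysis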
Sequence (Q9H0H5 whole entry, looked up): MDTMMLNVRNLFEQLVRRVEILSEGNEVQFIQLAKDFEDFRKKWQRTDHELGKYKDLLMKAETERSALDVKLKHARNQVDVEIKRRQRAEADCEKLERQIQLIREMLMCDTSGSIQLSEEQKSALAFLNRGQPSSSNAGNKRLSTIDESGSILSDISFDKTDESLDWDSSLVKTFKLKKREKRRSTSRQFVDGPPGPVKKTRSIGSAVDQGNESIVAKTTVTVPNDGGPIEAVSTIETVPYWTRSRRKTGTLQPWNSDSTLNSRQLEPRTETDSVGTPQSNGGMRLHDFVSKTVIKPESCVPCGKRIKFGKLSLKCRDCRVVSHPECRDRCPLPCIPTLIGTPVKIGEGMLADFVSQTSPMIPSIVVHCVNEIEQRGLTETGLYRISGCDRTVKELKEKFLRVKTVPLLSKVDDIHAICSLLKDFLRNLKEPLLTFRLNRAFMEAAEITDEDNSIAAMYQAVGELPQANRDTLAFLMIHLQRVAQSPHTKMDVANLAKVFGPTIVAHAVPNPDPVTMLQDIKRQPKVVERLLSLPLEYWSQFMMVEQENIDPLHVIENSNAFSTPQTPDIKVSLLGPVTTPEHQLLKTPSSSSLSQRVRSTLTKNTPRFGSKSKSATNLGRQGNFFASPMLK

inhibition, inactive:
COc1cc(C(=O)O)nc(OC)n1 0.97%
CCOC(=O)c1nn(-c2ccc(Cl)cc2)c(=O)c(C#N)c1C 5.44%
O=C(O)CNC(=O)c1ccc(Oc2c(F)c(F)c(Oc3ccc(C(=O)NCC(=O)O)cc3)c(F)c2F)cc1 -1.5%
O=S(=O)(O)c1nnc2sc3ccccc3n12 7.48%
N#CCSc1nnc2sc3ccccc3n12 5.4%
O=S(=O)(Cc1ccccc1)N1CCN(Cc2ccc3c(c2)OCO3)CC1 4.33%
Cc1cccc(NC(=O)C2C3C=CC(C4CC34)C2C(=O)O)c1 (stereo unspecified) 10%
Cc1nc2ncnn2c(C)c1Cc1cccc(C(F)(F)F)c1 5.74%
CC1Cc2ccccc2N1C(=O)CNc1ccccc1N1CCCCC1 (stereo unspecified) -0.46%
CCCCNC(=O)N1c2ccccc2CC1C (stereo unspecified) 1.84%
Cc1cc(N2C(=O)C(O)=C(C(=O)c3cc4ccccc4o3)C2c2ccc(Cl)cc2)no1 (stereo unspecified) -5.51%
O=[N+]([O-])c1ccccc1NS(=O)(=O)c1ccccc1 0.32%
O=c1cc[nH]c2c1ccc1c(=O)cc[nH]c12 10.4%
Cc1ccc2[nH]ccc(=O)c2c1 10.1%
CC1CCC2(CC1)NC(=O)N(CC(=O)N1CC(C)CC(C)C1)C2=O (stereo unspecified) 3.96%
CCc1ccc2c(c1)C(c1ccc([N+](=O)[O-])cc1)=NNC(c1ccc(C)cc1)=N2 11%
O=C(O)c1cc(N/N=C/c2ccncc2)ccc1Cl -1.57%
Cc1ccc(/C=N/Nc2ccc(F)cc2)s1 8.64%
Cc1ccc(/C=N/Nc2cccc(C(=O)O)c2)s1 27.8%
CSc1ccc(/C=N/Nc2ccc(Cl)c(C(=O)O)c2)cc1 5.85%
CC1=NN(c2ccc(Cl)c(C(=O)O)c2)C(=O)C1 14.9%
O=C1NN(c2ccc(F)cc2)C(=O)/C1=C\C=C\c1ccco1 8.7%
CCOC(=O)c1ccc(N2N=C(C)/C(=C/C=C/c3ccco3)C2=O)cc1 3.99%
CC1=NN(c2ccc(C(=O)OC(C)C)cc2)C(=O)/C1=C\C=C\c1ccco1 3.71%
O=C(C1=C(O)C(=O)N(CCN2CCOCC2)C1c1cccc(Br)c1)c1cc2ccccc2o1 (stereo unspecified) 4.64%
C=CCC[C@@H](Cc1ccc(F)cc1)C(=O)OC[C@@H](Cc1c[nH]c2ccccc12)NC(=O)[C@@H](CC=C)CC(=O)N[C@H](CO)Cc1ccccc1 11.1%
CCN(CC)C1CCN(C(=O)c2cc(COc3cccc4cccnc34)on2)C1 (stereo unspecified) -5.07%
COC(=O)C(NC(C)=O)(Nc1ccc(C)cn1)C(F)(F)F (stereo unspecified) -9.84%
O=[N+]([O-])c1ccccc1CN1CCN(Cc2ccccn2)CC1 28.6%
COc1cc(CN2CCC(C(=O)NC(C)(C)C)CC2)ccc1OCc1ccccc1 29.2%
CCOC(=O)c1cc(CC)sc1NC(=O)Cc1ccsc1 14.6%
C#Cc1ccc(CN2CCN(CCc3ccccc3)C(CCO)C2)cc1 (stereo unspecified) 5.19%
Cc1c(C)c2ccc(OCC(=O)NC3CCN(Cc4ccccc4)CC3)cc2oc1=O 4.93%
C[C@@H]1CCCCO[C@H](CN(C)C(=O)Nc2ccc(F)cc2)[C@@H](C)CN([C@H](C)CO)C(=O)c2cc(NC(=O)c3ccccc3)ccc2O1 5.34%
Oc1ccc(N=Nc2ccc3ccccc3c2)cc1 18.5%
Nc1ccc(N=Nc2ccccc2Cl)c(N)n1 10.4%
Nc1ccc(N=Nc2ccccc2)c(N)n1 8.49%
O=C(O)c1ccccc1N=Nc1ccc(O)cc1 13.8%
O=C(Nc1cccc(-c2ccccc2)c1)N1CCN(C(=O)Nc2cccc(-c3ccccc3)c2)CC1 14.5%
Cc1cc(NC(=O)c2ccc(C)o2)no1 2.09%
CCOC(=O)N1CCC(N2Cc3cccc(C(=O)Nc4ccc(N(CC)CC)cc4C)c3C2=O)CC1 -10.8%
COC(=O)CNC(=O)c1nn(-c2cccc(OC)c2)c(=O)c2ccccc12 7.12%
CCOC(=O)C1CCN(Cc2coc3c(Cl)cc(Cl)cc3c2=O)CC1 14.9%
O=c1c(CN2CCN(c3cccc(Cl)c3)CC2)coc2c(Cl)cc(Cl)cc12 1.43%
CCOC(=O)c1cnc2c(cnn2C)c1NCCC(O)C(F)(F)F (stereo unspecified) 12.4%
COc1ccc(CCC(=O)NC2CCCc3ccccc32)cc1OC (stereo unspecified) 5.44%
CCOc1ccc(NC(=O)c2cc3n(n2)C(C(F)(F)F)CC(c2ccco2)N3)cc1 (stereo unspecified) 6.77%
COc1ccc(NC(=O)c2cc3n(n2)C(C(F)(F)F)CC(c2ccco2)N3)cc1 (stereo unspecified) 14.5%
CCN(C[C@H]1N[C@@](Cc2ccccc2)(C(=O)OC)[C@H]2C(=O)N(Cc3ccccc3)C(=O)[C@@H]12)C(=O)COc1ccccc1 2.94%
Cc1cc2c([nH]c3ccccc32)c(C)n1 17.6%
Cc1cc2[nH]c3ccccc3c2c(C)n1 5.1%
Cc1ccc(CNc2ccc3c(c2)OCO3)cc1 10.4%
O=C(NCc1ccncc1)Nc1ccc2c(c1)OCO2 14.7%
Cc1cc(NCc2ccncc2)ccc1Br 22.5%
O=C(NCc1ccncc1)C(=O)Nc1ccc2c(c1)OCO2 3.26%
COc1ccc(CN(C)C(=O)Cc2ccc(OC)c(S(=O)(=O)N3CCOCC3)c2)cc1 6.77%
O=C1CSC(c2cn(-c3ccccc3)nc2-c2cc3ccccc3oc2=O)N1Cc1cccnc1 (stereo unspecified) -1.18%
CCN(CC)CCCN(C(=O)c1ccccc1F)c1nc(-c2ccc(OC)cc2)cs1 13.2%
c1ccc(C2=NN(c3ccccc3)CC2)cc1 10.1%
CSc1nnc(-c2nnc(SC)n2-c2ccccc2)n1-c1ccccc1 5.06%
COC(=O)C1=C(C)NC(=O)NC1c1ccc(OCC(=O)N2CCCCC2)cc1 (stereo unspecified) 6.29%

From PubChem BioAssay AID624330 (Southern Research Specialized Biocontainment Screening …, 2012)
